Results published in PubChem BioAssay (NCATS).
Active and inactive are the calls of the source. The call rests on the fitted dose curve; in most records, active means well fitted curve in the direction sought with a large enough effect; inactive means no such curve, though single readings can be large or run the other way.

Test: qHTS for small molecule inhibitors of Yes1 kinase: Counter Assay (AID 686950);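 further: no kinase present so only ADP-Glo detection of a fixed ADP amount is tested; luminescence from ADP-Glo reporting ADP in a fixed ATP and ADP mixture; 0% = DMSO wells with ATP plus ADP and -100% = ATP-only wells without ADP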
Details: series mostly up to 76.9 µM; activity change, negative = inhibition: at the top concentration
In short: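 Enzyme-free ADP-Glo interference check: compounds were preincubated 20 min in buffer, then an ATP/ADP mix (0.08 mM ATP, 0.02 mM ADP final) was added for 60 min at room temperature before two-step ADP-Glo luminescence detection.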

SMILES | activity change, negative = inhibition | outcome
CCS(=O)(=O)c1ccc(OC)c(Nc2ncc(-c3ccccc3Cl)o2)c1 | 2.38% (inactive) | –
O=C1NC(=O)C(c2cccc([N+](=O)[O-])c2)=C1Nc1cc(Cl)c(O)c(Cl)c1 | -3.81% (inactive) | –
COc1ccc2ncn(-c3cc(OC(C)c4ccccc4C(F)(F)F)c(C(N)=O)s3)c2c1 (stereo not given) | 8.53% (inactive) | –
CC(C)=Cc1cccc2[nH]c(O)c(N=Nc3ccc(S(N)(=O)=O)cc3)c12 | 4.79% (inactive) | –
O=C1NC(=O)C(c2ccccc2)=C1Nc1ccccc1 | -1.63% (inactive) | –
CC(C)c1ccc(-c2cc(-c3cn[nH]c3-c3ccccn3)ccn2)cc1 | -3.94% (inactive) | –
COc1cc2ncn(-c3cc(OCc4ccccc4C(F)(F)F)c(C(C)=O)s3)c2cc1OC | 6.18% (inactive) | –
COc1cc(Nc2ncc3c(C)nc(-c4cccc(Oc5ccccc5)c4)n3n2)cc(OC)c1OC | 2.47% (inactive) | –
CC(=O)NCc1cccc(C#Cc2cncnc2Nc2ccc(OCc3cccc(F)c3)c(Cl)c2)c1 | -1.46% (inactive) | –
COc1cc2ncn(-c3cc(OCc4ccccc4Cl)c(C(N)=O)s3)c2cc1OC | 2.17% (inactive) | –
COc1ccccc1C1=C(Nc2ccccc2)C(=O)NC1=O | -2.08% (inactive) | –
Fc1ccc(Oc2nccc(-c3c(-c4ccc(F)cc4)ncn3C3CCNCC3)n2)cc1 | -2.18% (inactive) | –
Cc1ccc(Nc2ccnc(Nc3cccc(C(N)=O)c3)n2)cc1O | 7.04% (inactive) | –
COc1ccc(C2=C(N3CCc4ccccc43)C(=O)NC2=O)cc1 | -0.99% (inactive) | –
CCc1nn2ncccc2c1-c1ccnc(NC2CC2)n1 | 12.6% (inactive) | –
CCn1c(-c2nonc2N)nc2c(C#CC(C)(C)O)nc(OCC(N)c3ccccc3)cc21 (stereo not given) | – | inactive
COC(=O)Nc1nc2ccc(S(=O)(=O)c3ccc(NC(=O)Nc4cc(C(F)(F)F)ccc4F)cc3)cc2[nH]1 | -0.92% (inactive) | –
O=S(=O)(CCNCc1ccc(-c2ccc3ncnc(Nc4ccc(OCc5cccc(F)c5)c(Cl)c4)c3c2)o1)c1ccccc1 | 7.85% (inactive) | –
c1cnn2ncc(-c3ccnc(NCCCN4CCOCC4)n3)c2c1 | 1.83% (inactive) | –
COc1ccccc1Nc1ncc(-c2ccccc2)o1 | -0.371% (inactive) | –

SMILES | activity change, negative = inhibition | outcome
CS(=O)(=O)CCNCc1ccc(-c2ccc3ncnc(Nc4ccc(OCc5ccccc5)c(Cl)c4)c3c2)o1 | 4.55% (inactive) | –
Cc1cccc2c(N=Nc3ccc(S(N)(=O)=O)cc3)c(O)[nH]c12 | 0.144% (inactive) | –
Cc1ccc(O)cc1Nc1ccnc2cc(-c3ccccn3)ccc12 | 5.35% (inactive) | –
O=C1NC(=O)C(c2ccccc2Cl)=C1Nc1cc(Cl)c(O)c(Cl)c1 | -1.75% (inactive) | –
COc1cccc(-n2ncc3c(NN=Cc4ccc(C)cc4)ncnc32)c1 | 0.204% (inactive) | –
CN1CCC(n2cnc(-c3ccc(F)cc3)c2-c2ccnc(NCCO)n2)CC1 | -0.736% (inactive) | –
CCN1CCC(CC(=O)Nc2n[nH]c3nnc(-c4cccc(F)c4F)cc23)CC1 | 2.67% (inactive) | –
CC1=C(C(=O)Nc2ccc3[nH]ncc3c2)C(c2ccc(F)cc2)NC(=O)N1 (stereo not given) | 5.77% (inactive) | –
CCc1cccc(NC(=O)Nc2ccc(Oc3ccc4nc(NC(=O)OC)[nH]c4c3)cc2)c1 | -2.4% (inactive) | –
Cc1ccc(NC(=O)c2ccoc2)cc1-c1ccc(C(=O)NCC2CC2)cc1 | -2.26% (inactive) | –
COc1cc2c(cc1Nc1nc(Nc3cccc(F)c3C(N)=O)c3cc[nH]c3n1)N(C(=O)CN1CCN(C(C)C)CC1)CC2 | 0.268% (inactive) | –
CC(=O)Nc1cccc(C#Cc2cncnc2Nc2ccc(OCc3cccc(F)c3)c(Cl)c2)n1 | 4.46% (inactive) | –
Fc1ccc(-c2ncn(CCCN3CCOCC3)c2-c2ccncc2)cc1 | -2.87% (inactive) | –
c1cnn2ncc(-c3ccnc(Nc4ccc5c(c4)OCCO5)n3)c2c1 | -1.82% (inactive) | –
CNC(=O)c1cccc(C#Cc2cncnc2Nc2ccc(OCc3cccc(F)c3)c(Cl)c2)c1 | 1.17% (inactive) | –
COc1ccc2cc(-c3c(-c4ccncc4)nc(-c4ccc(S(C)=O)cc4)n3C)ccc2c1 (stereo not given) | -0.218% (inactive) | –
Cc1cccc(Oc2nccc(-c3c(-c4ccc(F)cc4)ncn3C3CCNCC3)n2)c1C | -1.86% (inactive) | –
NS(=O)(=O)c1ccc(N=Nc2c(O)[nH]c3ccc(C(=O)NCc4ccncc4)cc23)cc1 | 6.21% (inactive) | –
Fc1ccc(-c2c(-c3ccncc3)nc3n2CCS3)cc1 | 0.28% (inactive) | –
O=C(Nc1n[nH]c2cc(-c3ccccc3)ccc12)C1CC1 | -2.7% (inactive) | –
